# Measurements as given in ChEMBL document CHEMBL4513216, “Probing the Open Global Health Chemical Diversity Library for Multistage-Active Starting Points for Next-Generation Antimalarials” (ACS Infect Dis, 2020).
# The whole screen tested about 69,000 compounds, of which about 8,600 (12%) showed an effect of 50% or more. For the sample, strong results were picked, then their nearest neighbours and some compounds at random.
# Tested on: Plasmodium berghei
# Assay: Screen against P. berghei liver stage (PbLuc), transformed with Luciferase, at 10uM
# Type: functional, HepG2
# Details: tested at 10 uM
row,Compound,INHIBITION [%]
1,COCCN(CC1CC1)c1nc(CCN)nc2sc(C)c(C)c12,65.3
2,NC(=O)c1cc2c(nc1CCOCc1ccccc1)CCC2,20.3
3,Cn1cc(C2CC(=O)NC23CCN(Cc2ccncc2)CC3)cn1 (centres undefined),-16.2
4,c1cc(CN2CCCC3(CCN(CC4CCCO4)CC3)C2)n[nH]1 (centres undefined),47.5
5,CC(C)c1ncncc1C(=O)NCCN1CCCCC1C (centres undefined),36.9
6,Cc1cc(CN(C)C(=O)C(c2cccnc2)N2CCOCC2)n[nH]1 (centres undefined),51.7
7,COCCC1COC2(CCN(C(=O)c3ccco3)CC2)C1 (centres undefined),29.6
8,Cc1nccc(C(=O)N2CCCN(Cc3nccn3C(C)C)CC2)n1,29.3
9,O=C(O)c1cncc(Cc2cccc(F)c2)c1,-19.7
10,O=C1[C@H]2CN(CC3CC3)C[C@H]2CN1Cc1cccc(F)c1,39.8
11,COCC(=O)Nc1cnc(N2CCOCC2)nc1,26.9
12,CC(C)CNC(=O)[C@H]1CCS(=O)(=O)[C@@H]2CN(Cc3cccnc3)C[C@H]12,12.5
13,CNC(=O)c1ccc(C2CN(Cc3ccc(F)cc3)CCO2)nc1 (centres undefined),2.55
14,CCn1ncc(NC(=O)CCn2ncc3c(Cl)cccc32)c1C,9.32
15,COCCN1CCN(Cc2noc(C3CC3)n2)CC1C (centres undefined),20.1
16,Cc1nncn1CCNC(=O)C(C)(C)c1cccc(C(F)(F)F)c1,-0.758
17,CC(C)c1nsc(N2CCOC3(CCCC3)C2)n1,-10.3
18,Cc1cc(CNC(=O)CC2CCN(C(C)C)CC2)n(C)n1,60.8
19,Cc1ccnc(NC(=O)c2[nH]nc(C(C)C)c2Br)c1,65
20,Cn1c(Cn2ccnc2)nnc1C1CCN(C(=O)c2ccncc2)CC1,-22.1
21,CCc1noc(C(C)N(C)CC(=O)Nc2cccc(C)c2C)n1 (centres undefined),41.4
22,CCc1cccc(N2CCC(NC(=O)c3ccco3)CC2)c1,91.4
23,Cc1cccc(C)c1OCC(=O)NS(=O)(=O)c1c(C)noc1C,-55.8
24,O=C(NCC(F)(F)F)C1CSCN1S(=O)(=O)c1ccc(F)cc1Cl (centres undefined),-19.6
25,CCN1CCC2(CC1)CC(CC(=O)N(C)C)c1ccc(F)cc12 (centres undefined),53

row,Compound,INHIBITION [%]
1,CC(=O)N1CCCC(C(=O)NCCOc2cc(C)cc(C)c2)C1 (centres undefined),-33.7
2,CN(C)CCn1c2c(ccc1=O)CCN(C(=O)c1ccoc1)CC2,-73.5
3,Cn1ccc(C(=O)NC2CCN(c3ncccn3)CC2)cc1=O,18.4
4,CC(NC(=O)c1cc(-c2cccc(Cl)c2)no1)C(=O)N(C)C (centres undefined),-21.6
5,CC(C)N1CCC(Nc2ccn(Cc3ccccn3)n2)C1=O (centres undefined),38.7
6,COC[C@@H]1CCC[C@]12CN(Cc1cccc(C)n1)CCO2,-11.8
7,O=C(c1cnccn1)N1CCC(F)(F)C2(CCN(c3ccccn3)C2)C1 (centres undefined),12.1
8,CCNC(=O)C(C)NC(=O)Nc1ccccc1Cl (centres undefined),62.9
9,Cn1cc(-c2cccc(CNC(=O)N3CCC[C@@H]3CO)c2)cn1,-21.6
10,O=C(N1CCCC1)N1CCOCC2(C1)CN(c1ccccc1)C(=O)CO2 (centres undefined),-1.36
11,Cc1cc(C)nc(N2CCC(C(=O)Nc3n[nH]c(C(C)C)n3)CC2)n1,24.7
12,Cc1nc(CN2CCN(C(=O)NC(C)Cn3ccnc3)CC2)cs1 (centres undefined),-28.2
13,CN(Cc1cnn(C)c1)CC1CCCN1c1cccnn1 (centres undefined),5.7
14,Cc1nc(C2CCCN(C(=O)c3cccc4c3OCCO4)C2)no1 (centres undefined),15.3
15,CN(C)S(=O)(=O)c1ccc2c(c1)N(Cc1nccn1C)CC2,37.1
16,COc1ccc(C2Nc3ccccc3N=C3CNC(=O)C32)cc1OC (centres undefined),10.4
17,CC(C)N(C(=O)c1ccccc1-c1nc2c([nH]1)CCNC2)C(C)C,54.5
18,COc1ccc(CCNC(=O)N2CCCC(c3nncn3C)C2)cc1 (centres undefined),-12.1
19,COC(=O)Cn1c(=O)[nH]c2cn(-c3cccc(Cl)c3)c(=O)n21,33.7
20,COc1cc(N2CCC3(C2)CN(c2cccnc2)C(=O)CN3C)ncn1 (centres undefined),30.3
21,Cc1ccc(C(=O)N2CCO[C@H]3[C@@H](OCc4ccccn4)CC[C@@H]32)o1,3.47
22,Cc1ccc(NC(=O)N2CCOC(C(N)=O)C2)cc1C(F)(F)F (centres undefined),-14.3
23,O=C(c1cc(C2CC2)on1)N1C[C@H]2CC[C@](O)(c3ccc(F)cc3)[C@H]2C1,1.75
24,CC(=O)N1[C@H](CN(C)C)C[C@@H]2CN(C(=O)c3ccsc3)CC[C@@H]21,-24.5
25,CN(C)C(=O)N1CCc2c(COCC3CC3)cncc2C1,59

row,Compound,INHIBITION [%]
1,Clc1cc(N2CCC(N3CCCC3)CC2)nc2[nH]ccc12,51.5
2,CC(C)(C)c1ncc(C(=O)NCCNC(=O)c2ccco2)s1,-21.5
3,Cc1ccc(Cn2nc(C)c3c(C(=O)O)c(Cl)c(C4CC4)nc32)cc1,31.7
4,c1cnn(Cc2nnc3n2CCCN(c2nccs2)C3)c1,53.9
5,CC(CN(C)Cc1cccc(-n2cccn2)c1)C(F)(F)F (centres undefined),17.735
6,O=c1[nH]c2c(-c3ccccn3)nsc2c(=O)n1C1CCCCC1,9.41
7,O=C(CCc1nc2cc(Br)cnc2[nH]1)NCCCn1ccnc1,-7.28
8,Cc1ncsc1CN1Cc2cnn(C)c2C(COCC2CC2)C1 (centres undefined),-0.813
9,CCCn1cc(NC(=O)c2ccc(S(=O)(=O)CC)cc2)ccc1=O,60.3
10,CN(CC1CCCCO1)C(=O)c1ccnc(OC2CCC2)c1 (centres undefined),9.48
11,O=C(NCCN1CCCCCC1=O)c1ccn(-c2ccc(F)cc2)n1,13.3
12,O=C(CCCc1ccccc1)Nc1cnc(N2CCOCC2)nc1,-33.3
13,CC[C@H](C)[C@H](N)C(=O)Nc1nc(-c2cnc(N(C)C)nc2)cs1,21.9
14,Cc1noc(C)c1CCC(=O)NCC1(O)CCCN(c2ccccn2)C1 (centres undefined),30.4
15,COc1ccc(OC)c(C(C(=O)O)N2CCSCC2)c1 (centres undefined),17
16,c1ccc2sc(NCC3(N4CCOCC4)CCSC3)nc2c1 (centres undefined),18.3
17,OC(CN1CCN(Cc2ccc(F)c(F)c2)CC1)C1CC1 (centres undefined),-48.4
18,CC(C)n1ccc(C(=O)N2CCCC(n3cncn3)C2)n1 (centres undefined),31.9
19,CNc1cc(C2CCCN(C(=O)c3ccc(=O)[nH]n3)C2)ccn1 (centres undefined),15.5
20,CN(Cc1cccnc1)CC1(O)CCCN(CC(C)(C)C)C1=O (centres undefined),44.7
21,Cn1ccc(CN2CCN(CC3CC3)CC2)cc1=O,21.5
22,Cc1cnc(CN(C)C2CCN(Cc3nccn3C)C2)o1 (centres undefined),13.3
23,COCc1ncn2c1CN(C(=O)c1cnc3ccccc3c1)CC2,33.2
24,Cc1nccc(CNC(=O)CCc2c(C)nc3cc(O)nn3c2C)n1,-9.19
25,Cn1c(=O)oc2cc(Nc3ncc(C#N)cc3Cl)ccc21,58.9

row,Compound,INHIBITION [%]
1,c1coc(CN2CCCn3c(CN4CCOCC4)nnc3C2)c1,-4.26
2,CN(C)[C@@H]1CO[C@H](CNC(=O)c2cccs2)[C@H]1O,44.1
3,Cc1cc(NC(=O)C(C)Oc2ccc3c(c2)OCO3)no1 (centres undefined),14.6
4,CCCN(C(=O)c1ccncc1)c1nc2c(s1)CCc1c-2cnn1C,46
5,CC(C)(C)CC(=O)Nc1ccccc1SCC(N)=O,-53.6
6,CC(C)c1n[nH]c(C(=O)Nc2ccncc2)c1Br,77.6
7,O=C(Cc1nc(-c2ccncc2)n[nH]1)N1CCOCC1,78.8
8,CNC(=O)[C@H]1C[C@H]2OCC[C@H]2N(Cc2ccc(F)cc2)C1,33
9,O=C(C1CCCC1)N1CCO[C@H]2[C@H](OCC3CCOCC3)CC[C@@H]21,-26.5
10,O=C(CC1COCCN1S(=O)(=O)c1ccccc1)NCc1ccccn1 (centres undefined),68.5
11,Cc1nc(CN2C(=O)COC3(CCN(C(N)=O)CC3)C2C)cs1 (centres undefined),-10.3
12,CN(C)Cc1ccccc1Cn1cncc1-c1cnn(C)c1,12.8
13,Cc1occc1C(=O)N1CCc2c(CNc3ncccn3)cncc2C1,4.27
14,CN(C)C(=O)CNC(=O)c1cc2ccccc2nc1N1CCCC1,42.3
15,CNC(=O)c1ccc(C2CN(C(=O)COC)CCO2)nc1 (centres undefined),-26.8
16,CNC(=O)[C@H]1C[C@@H]2CN(C(=O)c3ccoc3)C[C@@H]2N1S(C)(=O)=O,-15.2
17,CN1CCC(c2cccc(CCC(=O)NCC(N)=O)n2)CC1,-6.92
18,Cc1cnc(CN(Cc2ccc(C#N)cc2F)C2CCN(C)C2)o1 (centres undefined),-40.7
19,CCc1nc(CN2CCCN(C(=O)c3cccn3C)CC2)cs1,-69.6
20,COc1ccc(-c2nnsc2C(=O)N2CCN(C(C)=O)CC2)cc1,2.49
21,CCn1c(C2CCN(C(=O)CCc3cc(Cl)no3)CC2)nn(C)c1=O,0
22,Cc1cccc(S(=O)(=O)N2CC[C@H]3CO[C@H](CN(C)C)[C@H]3C2)c1,-1.55
23,CN1CC2(CCCN(CCOCc3ccccc3)C2)OC1=O (centres undefined),8.08
24,O=S(=O)(c1cc2ccccc2o1)N1CCCC1,59.4
